# Rows were chosen to be rich in hits. Some 0.45% of all compounds tested hit in one or more screens of this group.
# EPAC2 ag – EPAC2 (human) agonism; Q8WZA2; EPAC2 activation, biochemical qHTS; response scale: 100% = 6.5 mM cAMP response; Potency, µM (titrated, usually from 154 µM), for inactives: at the highest dose activation, most hits filed as activators; 360,000 tested, 0.079% active; note: nearly all actives have a fitted effect of over 50% in size
#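 Compounds were added across a concentration range to EPAC2 (100 nM), RAP1B-BODIPY-GDP (250 nM) and GDP (50 uM). After 5 min at room temperature, fluorescence was recorded at 5-min intervals for 30 min.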
# EPAC1 ag – activates human EPAC1 exchange factor; O95398; EPAC1 agonist qHTS, biochemical assay; response scale: 100% = response to 6.5 mM cAMP; Potency, µM (highest dose often 154 µM), inactives show at the top dose activation, actives largely listed as activators; 360,000 tested, 0.073% active; AID 720707; note: nearly all actives have a fitted effect of over 60% in size
#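 Read-out is the fluorescence drop as BODIPY-GDP leaves Rap1B (480 nm excitation, 540 nm emission), recorded every 5 minutes over 30 minutes. Reactions held 100 nM EPAC1, 250 nM Rap1B–BODIPY-GDP and 50 uM GDP, with 6.5 mM cAMP setting full activation.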
# USP1 inh – blocks the human USP1/UAF1 deubiquitinase complex; Potency, µM (doses to about 57.1 µM), without a hit: at the highest dose activity change, negative = inhibition, actives largely listed as inhibitors; 390,000 tested, 0.23% active; O94782; AID 743255; recombinant USP1/UAF1, Ub-Rhodamine cleavage fluorescence; note: % is set by controls: 0 for no effect and ±100 for the full control effect; nearly all actives have a fitted effect of over 60% in size
# Target sequence (O94782 whole entry, looked up): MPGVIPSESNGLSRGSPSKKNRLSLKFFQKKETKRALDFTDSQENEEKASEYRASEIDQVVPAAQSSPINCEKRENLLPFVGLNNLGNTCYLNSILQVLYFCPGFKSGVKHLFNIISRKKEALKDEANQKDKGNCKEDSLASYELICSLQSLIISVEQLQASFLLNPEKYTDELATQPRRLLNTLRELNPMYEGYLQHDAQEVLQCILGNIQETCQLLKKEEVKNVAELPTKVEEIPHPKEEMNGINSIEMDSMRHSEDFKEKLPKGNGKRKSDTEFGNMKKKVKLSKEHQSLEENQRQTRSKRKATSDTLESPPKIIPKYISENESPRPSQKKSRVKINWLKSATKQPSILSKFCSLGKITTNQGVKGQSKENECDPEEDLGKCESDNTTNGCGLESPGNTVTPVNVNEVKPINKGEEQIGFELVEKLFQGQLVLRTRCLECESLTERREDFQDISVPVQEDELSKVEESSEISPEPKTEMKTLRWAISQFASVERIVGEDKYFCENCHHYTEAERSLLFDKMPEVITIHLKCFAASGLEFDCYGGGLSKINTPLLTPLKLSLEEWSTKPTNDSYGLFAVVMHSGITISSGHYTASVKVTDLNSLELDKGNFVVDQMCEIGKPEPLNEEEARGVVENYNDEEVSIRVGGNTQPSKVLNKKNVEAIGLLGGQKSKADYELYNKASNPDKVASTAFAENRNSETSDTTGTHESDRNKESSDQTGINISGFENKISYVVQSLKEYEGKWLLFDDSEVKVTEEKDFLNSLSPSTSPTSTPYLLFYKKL
#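 USP1/UAF1 complex at 1 nM was preincubated with compound for 15 min at room temperature, then Ub-Rho substrate (150nM final) was added. Fluorescence (480/540 nm) was read kinetically, 6 reads every 60 seconds.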
# EPAC1 antagonist – EPAC1 (human) antagonism | O95398 | EPAC1 GEF assay, Rap1b-BODIPY-GDP exchange fluorescence | Potency, µM (top dose mostly 115 µM), without a hit: at the highest dose activity change, negative = inhibition, most hits filed as inhibitors | 360,000 tested, 0.14% active;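 note: plate controls were vehicle for no effect and positive control for full effect; nearly all actives have a fitted effect of over 50% in size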
# USP2a inh – blocks human ubiquitin-specific protease USP2a | 330,000 tested, 0.01% active | USP2 core, Ub-CHOP2 coupled fluorogenic reporter, 485/531 | Potency, µM (highest dose often 38.3 µM), without a hit: top-dose activity change, negative = inhibition, usual class: inhibitors | AID 463254 | O75604;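 note: plate controls were DMSO wells for no effect and full inhibition by NEM control for full effect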
#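 Deubiquitinase activity read as fluorescence (485/531 nm) after Ub-CHOP2 cleavage activates the enterokinase reporter on its substrate; USP2 core 10nM, Ub-CHOP2 and substrate 25nM each, 30min compound preincubation then 60min RT; data normalized to NEM, curves fitted.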
# EPAC2 antagonist – blocks human EPAC2 exchange factor; Q8WZA2; EPAC2 GEF exchange of Rap1B-BODIPY-GDP, fluorescence; Potency, µM (highest dose often 114 µM), for the others: at the highest dose activity, negative = inhibition, most hits filed as inhibitors; 360,000 tested, 0.18% active; note: % is set by controls: 0 for no effect and ±100 for the full control effect; nearly all actives have a fitted effect of over 45% in size
# * = called active by the depositor; i = inactive; u = inconclusive; x = no result shown. Calls come from the whole dose curve; as a rule, active = well fitted curve in the direction sought with a large enough effect; inconclusive = small, poorly fitted or top-dose-only effect, or another doubt; inactive = no such curve, though single readings can be large; an effect the other way counts as inactive or inconclusive. Potency is the fitted concentration of half-maximal effect.
SMILES,EPAC2 ag,EPAC1 ag,USP1 inh,EPAC1 antagonist,USP2a inh,EPAC2 antagonist
CCNc1ccc(Br)cc(C(=O)/C=C/c2ccccc2Cl)c1=O,2%,5%,28µM*,-24%,x,15%
CCCN1C(=O)c2ccccc2NC1c1ccc(OC)cc1OC (stereo not drawn),3%,8%,3%,-12%,1%,32µM*
CCCCCCCCCCCCCCCCCCNc1ccn(C2OC(COP(=O)(O)OCC3OC(n4cc(F)c(=O)[nH]c4=O)CC3O)C(O)C2O)c(=O)n1 (stereo not drawn),9%,-35%,u,22µM*,x,4%
Cc1nc(C(F)(F)F)ccc1C(=O)N1CCC1(C)C(=O)NCc1ccc(Cl)cc1 (stereo not drawn),10%,-4%,x,-6%,x,4%
O=[N+]([O-])c1cc(Cl)cc(/C=N/NC(=S)Nc2ccc(S(=O)(=O)N3CCOCC3)cc2)c1O,-11%,-10%,u,u,2%,56µM*
CC(C)n1c2ccccc2c2cc([N+](=O)[O-])ccc21,10%,8%,-17%,-3%,-1%,9%
O=C(NCCc1cccs1)Nc1nnc([C@H]2C[C@H](O)[C@@H](CO)O2)s1,6%,-8%,x,16%,x,6%
O=C(NS(=O)(=O)c1ccc2ccc(S(=O)(=O)NCCSc3ccccc3)cc2c1)c1cccc2ccccc12,3%,-1%,x,56µM*,x,u
CC(C)(C)N1CC(c2nc3ccccc3n2CCOc2ccccc2)CC1=O (stereo not drawn),10µM*,-5%,-15%,10%,-2%,-11%
COc1cccc(-n2cc(C(=O)Nc3ccccc3C(N)=O)c3ccccc3c2=O)c1,x,x,10%,x,x,x
CCOc1ccc(C=NNc2ccc(S(=O)(=O)Nc3ccccc3C(=O)O)cc2[N+](=O)[O-])cc1OC,-5%,5%,-26%,-13%,1%,-13%
COc1ccc2noc3c2c1C(=O)c1ccccc1-3,u,100µM*,4µM*,i,x,456%
O=C(CN1C(=O)CCc2cc(S(=O)(=O)N3CCOCC3)ccc21)NCc1ccc(F)cc1,x,x,-13%,x,x,x
CN1/C(=C/C=C(C#N)C#N)C(C)(C)c2ccccc21,112µM*,9%,u,-1%,0%,228%
O=S(=O)(NCCSc1ccccc1)c1ccc(F)cc1,10%,4%,-3%,-27%,-6%,-6%
C=CCN1C(=O)/C(=C/C=C2/N(CC)c3ccc(S(=O)(=O)N(C)C)cc3N2CC)SC1=S,100µM*,100µM*,28µM*,10%,u,-1%
CC(=O)Nc1ccc(N2C(=O)c3cccc4c(O)ccc(c34)C2=O)cc1,112µM*,89µM*,28µM*,u,u,417%
O=C1NC(=S)S/C1=C\C=C\c1ccc([N+](=O)[O-])o1,-11%,0%,-24%,56µM*,-9%,50µM*
CCN(CC)CCCNC(=O)CCCn1ncn2c(cc3occc32)c1=O,x,x,-9%,x,x,x
CCOc1ccc(CCNC(=O)c2cc(=O)[nH]c3ccc(S(=O)(=O)N4CCCCC4)cc23)cc1OCC,x,x,-27%,x,x,x
CN(CCO)c1ccc(C=NNc2ccc([N+](=O)[O-])cc2S(=O)(=O)Nc2ccccc2C(=O)O)cc1,1%,-6%,-20%,50µM*,-5%,u
O=C(Nc1ccccc1F)N1CCc2ccccc2C1,-2%,-5%,-8%,14%,1%,-2%
COc1cccc(CNC(=O)c2sc3ncccc3c2-n2c(C)ccc2C)c1OC,x,x,-5%,x,x,x
CCc1nnc(NS(=O)(=O)c2ccc(NC(=S)NC(=O)/C=C/c3ccc(C(C)C)cc3)cc2)s1,8%,13%,25µM*,79µM*,-25%,u
CC(=O)N(CCc1ccccc1)c1ccc2c(c1)C1CC2CCN1C(=O)OCc1ccccc1 (stereo not drawn),21%,-11%,-25%,-15%,x,-10%
SMILES,EPAC2 ag,EPAC1 ag,USP1 inh,EPAC1 antagonist,USP2a inh,EPAC2 antagonist
O=C1C=CC(=O)c2c(O)c(N3CCN(CCOCCO)CC3)c(Br)c(O)c21,-7%,-9%,2µM*,45µM*,x,-14%
CCN(c1ccccc1)c1cc2ccccc2c(=O)[nH]1,-16%,-11%,25µM*,u,3%,-14%
O=Cc1ccc(-c2cccs2)s1,0%,8%,-4%,-9%,x,-10%
Cn1cc([C@]2(O)C(=O)Nc3ccc(OC(F)(F)F)cc32)c2ccccc21,-6%,-18%,x,-15%,x,22µM*
CC1=NN(c2ccccc2)C(=O)C1=Cc1ccccc1,16%,21%,-24%,50µM*,x,19%
COc1ccc(N=Nc2ccc(N)nc2N)cc1,4%,9%,-15%,0%,1%,-6%
CC/C(C)=N\N=C\c1c(O)n(CC)c2cc(C3=NNC(=O)CC3)ccc12,3%,7%,-3%,-6%,5%,-5%
CC1=C(C(=O)Nc2ccc(Cl)cc2)C(c2cccs2)n2nc(SCc3cccc(C)c3)nc2N1 (stereo not drawn),x,x,-15%,x,x,x
COc1ccc(C(C)=NNc2ccc([N+](=O)[O-])cc2S(=O)(=O)Nc2ccccc2C(=O)O)c(OC)c1,-1%,8%,-17%,-28%,-3%,u
CCN1C(=O)N(S(=O)(=O)C(F)(F)F)[C@@H](c2ccccc2)C(C(=O)OC)=C1C,3%,-20%,-23%,-9%,16%,32µM*
Nc1ccn([C@@H]2O[C@H](CNCc3cnc(N4CCOCC4)s3)[C@@H](O)[C@H]2O)c(=O)n1,3%,-10%,-16%,14%,x,1%
CCCC(=O)OCCNc1cc(SCc2ccco2)c2nonc2c1[N+](=O)[O-],-10%,1%,-8%,40µM*,4%,-7%
Cc1cc(C)cc(C(=O)Nc2ccc(N3CCN(C(=O)c4ccco4)CC3)cc2)c1,3%,-2%,1%,-21%,0%,-1%
N#C/C(C(=O)N1CCCCC1)=C1\Nc2ccccc2S1,6%,2%,-16%,-9%,0%,5%
COc1cc(NC(=S)NCCC(c2ccccc2)c2ccccc2)cc(OC)c1,5%,89µM*,u,60%,-14%,-8%
COc1cc(OC)c(-c2c3cc(O)c(=O)cc-3oc3cc(O)c(O)cc23)cc1OC,112µM*,100µM*,25µM*,182%,u,92%
CC1(c2nnnn2C2CCCC2)CCC(=O)N1c1ccc2c(c1)OCCO2 (stereo not drawn),7%,12%,x,-5%,x,4%
C=CCOc1ccccc1CN(C(=O)CCl)c1ccc2c(c1)OCO2,10%,-14%,-22%,-19%,1%,13µM*
